Results reported in the supplement of paper PMC9135407.
Where a name gives a salt, the structure may show the parent alone. About 620 (11%) of roughly 5,800 compounds showed activity. Shown is part of a subset that was picked to be rich in actives. Unmarked numbers belong to inactive results.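 How the source made its calls: active = score above a cut-off or among the top three wells of a plate; in these data no inactive exceeds 0.85.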

System: primary human hepatic stellate cells (donor 1)
Test: scaled lipid accumulation score (0 = DMSO-like, 1 = nortriptyline-like); higher = stronger HSC inactivation (lipid re-accumulation), active = hit call of the paper
Conditions: 48 h
[1] = library stock concentration: 10 mM
[2] = library stock concentration: 3.33 mM
[3] = library stock concentration: 80 uM
[4] = library stock concentration: 400 uM
[5] = library stock concentration: 2 mM
[6] = library stock concentration: 1 mM

## CC1CC2C3CCC4=CC(=O)C=CC4(C)C3(F)C(O)CC2(C)C1C(=O)CO (centres undefined)
[1]
  scaled lipid accumulation score: ≤ 0

## COc1cc2ncnc(Nc3ccc(F)c(Cl)c3)c2cc1NC(=O)C=CCN1CCCCC1 [listing 1 of 2 here]
[2]
  scaled lipid accumulation score: 1.08 (active)

## CNC(=O)CN1CCC(Oc2cc3c(Nc4cccc(Cl)c4F)ncnc3cc2OC)CC1 [AZD8931 (Sapitinib)]
[2]
  scaled lipid accumulation score: 0.28
[1]
  scaled lipid accumulation score: 0.713

## COc1cc2ncnc(Nc3ccc(F)c(Cl)c3)c2cc1NC(=O)/C=C/CN1CCCCC1
[3]
  scaled lipid accumulation score: ≤ -0.016
[4]
  scaled lipid accumulation score: 0.274
[1]
  scaled lipid accumulation score: 0.219

## COc1cc2ncnc(Nc3ccc(F)c(Cl)c3)c2cc1NC(=O)C=CCN1CCCCC1 [listing 2 of 2 here]
[5]
  scaled lipid accumulation score: 0.903 (active)
[1]
  scaled lipid accumulation score: 1.47 (active)

## O=C1/C(=C/c2cccs2)CCC/C1=C\c1cccs1
[1]
  scaled lipid accumulation score: ≤ 0

## CC(=O)N1CCN(c2ccc(OCC3COC(Cn4ccnc4)(c4ccc(Cl)cc4Cl)O3)cc2)CC1 (centres undefined) [Ketoconazole]
  scaled lipid accumulation score: 0.131
[2]
  scaled lipid accumulation score: 0.086

## CC(=O)N1CCN(c2ccc(OCC3COC(Cn4ccnc4)(c4ccc(Cl)cc4Cl)O3)cc2)CC1 (centres undefined)
[1]
  scaled lipid accumulation score: 0.048

## CC(=O)Oc1c(C)c(C)c2c(c1C)CCC(C)(CCCC(C)CCCC(C)CCCC(C)C)O2 (stereo not drawn) [Alpha-tochopheryl acetate]
[1]
  scaled lipid accumulation score: 0.117

## O=C1NC(=O)c2c1c1c3ccccc3[nH]c1n1cncc21 [Isogranulatimide]
[2]
  scaled lipid accumulation score: ≤ 0

## CCCCC[C@H](O)/C=C/[C@@H]1[C@@H](C/C=C\CCCC(=O)OC(C)C)[C@@H](O)C[C@H]1O [Prostaglandin F2.alpha. isopropyl ester]
[6]
  scaled lipid accumulation score: ≤ 0

## O=C(O)CC/C=C\C[C@H]1CO[C@@H](c2ccccc2Cl)O[C@H]1c1ccccc1O
[1]
  scaled lipid accumulation score: ≤ 0

## C=C1/C(=C\C=C2/CCC[C@]3(C)[C@@H]([C@H](C)CCCC(C)(C)O)CC[C@@H]23)C[C@@H](O)C[C@@H]1O
[1]
  scaled lipid accumulation score: ≤ 0

## C=C1/C(=C\C=C2/CCC[C@]3(C)[C@@H]([C@H](C)CCCC(C)(C)O)CC[C@@H]23)C[C@@H](O)C[C@@H]1O [Calcitriol]
[2]
  scaled lipid accumulation score: ≤ 0
Library stock concentration: 4.8 mM
  scaled lipid accumulation score: 0.018
[1]
  scaled lipid accumulation score: ≤ 0

## C=C1/C(=C\C=C2/CCC[C@]3(C)[C@@H]([C@H](C)CCCC(C)C)CC[C@@H]23)C[C@@H](O)C[C@@H]1O [Alfacalcidol]
[2]
  scaled lipid accumulation score: ≤ 0
Library stock concentration: 5 mM
  scaled lipid accumulation score: ≤ -0.006

## C=C1C(=CC=C2CCC[C@]3(C)[C@@H]([C@H](C)CCCC(C)C)CC[C@@H]23)C[C@@H](O)C[C@@H]1O [Alfacalcidol]
[1]
  scaled lipid accumulation score: 1.03 (active)

## C=C1/C(=C\C=C2/CCC[C@]3(C)[C@@H]([C@H](C)CCCC(C)(C)O)CC[C@@H]23)C[C@@H](O)C[C@@H]1O [1?,25-Dihydroxyvitamin D3]
[6]
  scaled lipid accumulation score: 0.004

## O=C(c1cc2cc(O)ccc2[nH]1)c1cc2cc(O)ccc2[nH]1 [Flt-3 Inhibitor II]
[2]
  scaled lipid accumulation score: ≤ 0

## CC(=O)Nc1ccc(C(=O)Nc2ccccc2N)cc1 [CI994 (Tacedinaline)]
[2]
  scaled lipid accumulation score: ≤ 0
[1]
  scaled lipid accumulation score: 0.161

## Nc1ccccc1NC(=O)c1ccc(CNC(=O)OCc2cccnc2)cc1 [Entinostat (MS-275)]
[2]
  scaled lipid accumulation score: 0.152
[1]
  scaled lipid accumulation score: 0.418

## Nc1ccccc1NC(=O)c1ccc(CNc2nccc(-c3cccnc3)n2)cc1 [Mocetinostat] [listing 1 of 2 here]
[3]
  scaled lipid accumulation score: ≤ 0
[4]
  scaled lipid accumulation score: ≤ 0

## Nc1ccccc1NC(=O)c1ccc(CNc2nccc(-c3cccnc3)n2)cc1 [Mocetinostat] [listing 2 of 2 here]
[5]
  scaled lipid accumulation score: 0.728 (active)
[1]
  scaled lipid accumulation score: 0.648 (active)

## Nc1ccccc1NC(=O)c1ccc(CNC(=O)OCc2cccnc2)cc1
[3]
  scaled lipid accumulation score: ≤ 0
[4]
  scaled lipid accumulation score: ≤ 0
[6]
  scaled lipid accumulation score: 0.014
[5]
  scaled lipid accumulation score: ≤ 0
[1]
  scaled lipid accumulation score: 0.628

## Nc1ccccc1NC(=O)c1ccc(CNc2nccc(-c3cccnc3)n2)cc1 [Mocetinostat (MGCD0103)] [listing 1 of 2 here]
[2]
  scaled lipid accumulation score: 0.974 (active)

## Nc1ccccc1NC(=O)c1ccc(CNc2nccc(-c3cccnc3)n2)cc1 [Mocetinostat (MGCD0103)] [listing 2 of 2 here]
[1]
  scaled lipid accumulation score: 0.769

## O=C(Nc1ccc(Cl)cc1)c1ccccc1NCc1ccncc1 [VEGF Receptor Tyrosine Kinase Inhibitor II]
[2]
  scaled lipid accumulation score: ≤ 0

## COC(=O)C(N)Cc1ccc(Cl)cc1 (racemic) [DL-p-Chlorophenylalanine methyl ester hydrochloride]
[1]
  scaled lipid accumulation score: ≤ 0

## CCCCCCCC/C=C\CCCCCCCC(=O)OC[C@@H](O)COP(=O)(O)O [1-Oleoyl Lysophosphatidic Acid]
[6]
  scaled lipid accumulation score: ≤ 0

## CCCCCCCC/C=C\CCCCCCCC(=O)OC[C@@H](O)COP(=O)(O)O [1-Oleoyl Lysophosphatidic Acid (sodium salt)]
[6]
  scaled lipid accumulation score: ≤ 0

## CCCCCCCCCCOc1ccc(OCC(=O)Cn2cc(C(=O)OC)c3cc(C(=O)O)ccc32)cc1
[6]
  scaled lipid accumulation score: ≤ 0

## CCCCCCC(Sc1nc(Cl)cc(NCc2ccc(-c3ccccc3)cc2)n1)C(=O)O (centres undefined)
[6]
  scaled lipid accumulation score: ≤ 0

## CCCCCC(=O)CCC1C(=O)C=CC1C/C=C\CCCC(=O)O (centres undefined) [13,14-dihydro-15-keto Prostaglandin J2]
[6]
  scaled lipid accumulation score: ≤ 0

## CCCCC[C@H](O)/C=C/[C@H]1OC(O)C[C@H](O)[C@@H]1C/C=C\CCCC(=O)O (some centres undefined) [Thromboxane B2]
[6]
  scaled lipid accumulation score: ≤ 0

## CC(C)CCN1C(=O)N(CCN(C)C)C(=O)C12CCN(Cc1cn(C)c3ccccc13)CC2
[1]
  scaled lipid accumulation score: 0.692 (active)

## C[C@@H]1[C@H](O)[C@@H](C)/C=C/C=C/C=C/C=C/C=C/C=C/C=C/[C@H](O[C@@H]2O[C@H](C)[C@@H](O)[C@H](N)[C@@H]2O)C[C@@H]2O[C@](O)(C[C@@H](O)C[C@@H](O)[C@H](O)CC[C@@H](O)C[C@@H](O)CC(=O)O[C@H]1C)C[C@H](O)[C@H]2C(=O)O [Amphotericin B]
  scaled lipid accumulation score: 0.003
[2]
  scaled lipid accumulation score: 0.002
[1]
  scaled lipid accumulation score: ≤ 0

## C[C@@H]1[C@H](O)[C@@H](C)/C=C/C=C/C=C/C=C/C=C/C=C/C=C/[C@H](O[C@@H]2O[C@H](C)[C@@H](O)[C@H](N)[C@@H]2O)C[C@@H]2O[C@](O)(C[C@@H](O)C[C@@H](O)[C@H](O)CC[C@@H](O)C[C@@H](O)CC(=O)O[C@H]1C)C[C@H](O)[C@H]2C(=O)O [Amphotericin b]
[1]
  scaled lipid accumulation score: ≤ 0
